Screening results: PubChem BioAssay, The Scripps Research Institute Molecular Screening Center
A selection: hits, their analogues and other compounds. The true share with any hit is near 2.9%.
PAFAH1B2 FP inh: blocks human PAF acetylhydrolase 1b catalytic subunit 2; P68402; inhibition, % at 3.39 µM; recombinant PAFAH1B2, FP-rhodamine activity probe, fluorescence polarization; actives 1.2% (n = 340,000);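 active = inhibition above the mean of all tested compounds plus 3 SD, cut at about 24% in these data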
Target sequence (P68402 whole entry, looked up): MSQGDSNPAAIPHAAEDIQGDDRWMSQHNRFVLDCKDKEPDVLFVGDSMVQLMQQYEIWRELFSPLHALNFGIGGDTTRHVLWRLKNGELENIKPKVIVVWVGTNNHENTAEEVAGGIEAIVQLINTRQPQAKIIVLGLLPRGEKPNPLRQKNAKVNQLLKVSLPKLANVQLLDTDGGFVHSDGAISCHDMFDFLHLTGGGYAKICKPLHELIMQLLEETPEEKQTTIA
pPAFAH inh: pPAFAH (human) enzyme inhibition. recombinant pPAFAH, FP-rhodamine probe fluorescence polarization. inhibition, % at 3.39 µM. actives 1.5% (n = 330,000). AID 463082. Q13093;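 active = inhibition above the mean inhibition across the screen plus 3 SD, cut at about 25% in these data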;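 also: inhibitors block binding of the rhodamine activity-based probe so polarization drops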
Fam108B counter: Fam108B inhibition, counter-screen for RBBP9 inhibitors; actives 0.33% (n = 300,000); inhibition, % at 9.51 µM; AID 1947; recombinant Fam108B, FP-Rh probe fluorescence polarization;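 active = inhibition above the screen mean inhibition plus 3 SD, computed separately per campaign, cut at about 18% in these data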;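 also: inhibitors lower polarization as less probe binds the enzyme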
PME-1 primary: blocks human protein phosphatase methylesterase 1. Q9Y570. recombinant PME-1, FP-Rh probe fluorescence polarization. inhibition, % at 5.9 µM. actives 0.53% (n = 320,000);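 active = inhibition above the campaign mean of all compounds plus 3 SD, cut at about 26% in these data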;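 also: competitive labeling of PME-1 active site by serine hydrolase directed probe; inhibitors block probe labeling so polarization falls and inhibition rises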
PAFAH1B3 inh: inhibitors of human PAFAH1B3 | Q15102 | recombinant PAFAH1B3, FP-rhodamine probe, fluorescence polarization | inhibition, % at 3.39 µM | actives 0.28% (n = 340,000) | AID 492972;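 active = inhibition above the screen-wide average of all tested compounds plus 3 SD, cut at about 25% in these data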
PAFAH2 inh: inhibitors of human PAFAH2; recombinant PAFAH2, FP-rhodamine activity probe, fluorescence polarization; actives 0.99% (n = 340,000); AID 492956; inhibition, % at 3.39 µM; Q99487;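 active = inhibition above the mean over all tested compounds plus 3 SD, cut at about 30% in these data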;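 also: inhibitors block probe labeling of enzyme so polarization drops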
Numbers stand for hits; – = inactive; · = no result given.

SMILES	PAFAH1B2 FP inh	pPAFAH inh	Fam108B counter	PME-1 primary	PAFAH1B3 inh	PAFAH2 inh
CC(=O)Oc1cc(C(=O)OCC(=O)N2CCc3ccccc3C2)cc(OC(C)=O)c1OC(C)=O	–	33	·	·	–	36
CSCCC(NC(=O)c1ccccc1Cl)C(=O)NC1CCN(Cc2ccccc2)CC1 (stereo not given)	–	–	–	–	–	–
Cc1ccccc1NC(=O)Cc1nc(COC(=O)c2cc(Cl)ccc2O)cs1	–	–	–	–	–	–
COc1ccccc1NC(=O)c1cc2c(CO)cnc(C)c2oc1=Nc1cccc(C(N)=O)c1	–	25	–	–	–	–
Cc1ccc(Nc2cc(Cl)nc(N)n2)c([N+](=O)[O-])c1	–	·	·	·	–	–
Cc1cccc(C)c1NC(=S)NCCSc1ccc(Cl)cc1	25	–	–	–	–	–
O=C(OCC(=O)N1CCCc2ccccc21)c1ccc(S(=O)(=O)C(F)F)cc1	–	–	–	–	–	–
COc1cccc(N2CCN(C(C)C(=O)NC34CC5CC(CC(C5)C3)C4)CC2)c1 (stereo not given)	–	–	–	–	–	–
Cc1ccc(-n2nnnc2SCCNS(=O)(=O)c2ccccc2)cc1C	–	29	–	–	–	–
Cc1ccc(CN2C(=O)[C@H]3Cc4c([nH]c5ccccc45)C(C)(C)N3C2=O)cc1	–	–	–	–	–	–
CCCCN(CC)CCCNC(=O)c1cn(CC)c2ccc(S(=O)(=O)N3CCc4ccccc4C3)cc2c1=O	–	–	–	36	–	–
Cn1nnnc1SCCNS(=O)(=O)c1ccccc1	–	–	–	–	–	–
CC1CCCCC1NC(=O)COC(=O)c1ccc2ccccc2n1 (stereo not given)	–	27	–	–	–	–
Cc1ccc(C(=O)N2CCCC2)cc1S(=O)(=O)Nc1ccccc1	–	30	–	–	–	–
O=S1(=O)c2ccccc2N=NN1Cc1cc(Cl)cc(Cl)c1	·	33	–	–	·	·
COc1cc(C(C)=O)ccc1OCC(O)CN(CCO)Cc1ccccc1 (stereo not given)	–	32	–	–	–	–
CCC1CCC(C(=O)NNC(=O)c2cc(-c3ccco3)[nH]n2)CC1 (stereo not given)	–	30.7	–	–	–	–
Cc1ccc(NC(=O)C(C)SCc2nc3sc4c(c3c(=O)[nH]2)CCCC4)nc1 (stereo not given)	29	–	–	–	–	–
COc1ccc(C(=O)OCC(=O)N2CCOCC2)cc1S(=O)(=O)N1CCOCC1	–	–	·	–	–	–
CC(C)c1ccc(S(=O)(=O)N2CCN(CC(=O)c3ccc(O)c(O)c3)CC2)cc1	–	–	–	–	–	–
CC1CCC(CN2C(Nc3ccccc3)=NC[C@@H]2Cc2ccccc2)CC1 (stereo not given in full)	–	–	·	·	–	–
CC(C)c1cc(Nc2cccc(O)c2)cc(C(C)C)c1O	·	26	–	–	·	·
O=C(NNC(=O)C12CC3CC(CC(C3)C1)C2)c1ccccc1F	–	–	–	–	–	–
Cc1c(C(=O)N2CCOCC2)cc(C(C)(C)C)n1-c1ccccc1	51.1	–	–	–	–	–
Cn1c(N/N=C/c2c[nH]c3ccccc23)nc2ccccc21	–	–	–	29.6	–	–
SMILES	PAFAH1B2 FP inh	pPAFAH inh	Fam108B counter	PME-1 primary	PAFAH1B3 inh	PAFAH2 inh
CC(C)Sc1oc(-c2ccco2)nc1S(=O)(=O)c1ccc(F)cc1	–	25.5	–	–	–	–
COc1ccc(Cl)cc1NC(=O)CN(C)C(=O)CCSc1ccc(C)cc1	26	–	·	–	–	–
CC(C)S(=O)(=O)c1csc(NC(=O)Nc2cccc([N+](=O)[O-])c2)c1Cl	–	–	–	28	–	–
Cc1cccc(CS(=O)(=O)Cc2ccc(C(=O)NCc3cccnc3)o2)c1	–	–	–	–	–	–
COC(=O)c1ccc(CNC(=O)[C@@H]2CCCN2S(=O)(=O)c2ccccc2F)cc1	–	–	·	·	–	–
CC(=O)OC[C@]12CC[C@H]3[C@@](C)(CC[C@H]4C(C)(C)CCC[C@]34C)[C@@H]1C[C@H](C1=CC(=O)O[C@H]1OC(C)=O)O2	·	50	·	·	·	·
Cc1ccc(S(=O)(=O)N2CCOCC2)cc1NC(=O)COC(=O)c1cc(=O)[nH]c2ccccc12	–	–	–	–	–	–
O=C1CCCC(=NNC(=O)c2cc3ccccc3cc2O)C1	–	–	·	·	–	–
CSC[C@H](NC(=O)COc1cc2c(c3oc(=O)cc(C)c13)CCC(C)(C)O2)C(=O)O	–	–	–	–	–	–
CC(C)(C)c1nnc(NC(=O)c2cccs2)s1	–	–	–	–	–	–
O=C1CC(c2ccc(O)cc2)Oc2cc(O)cc(O)c21 (stereo not given)	–	–	–	–	–	–
COc1ccc(NS(=O)(=O)c2ccc(OC)c(N(C)S(=O)(=O)c3ccc(Cl)cc3)c2)cc1	–	28	–	–	–	–
